Our source for the outcome and Potency values is PubChem BioAssay (Tox21).

The nature of assay [1]: A CellTox Green Cytotoxicity Assay to monitor cytotoxicity in HepG2 cells - 8 hour (AID 1224890). Also: nearly all actives have a fitted effect of over 45% in size. In outline: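 Continuous culture of HepG2 cells with a membrane-impermeant DNA dye; rising fluorescence marks dead cells. Compound exposure lasted up to 40 h at 37 C, with reads every 8 h from 0 h.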
The nature of assay [2]: qHTS assay to identify small molecule antagonists of the estrogen receptor alpha (ER-alpha) signaling pathway using the BG1 cell line in the presence of 0.1 nM 17-beta-estradiol - cell viability counter screen (AID 1259241). Also: nearly all actives have a fitted effect of over 40% in size. In short, it runs like this:
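Estradiol-stimulated (0.1 nM) VM7Luc4E2 cells exposed to compounds 22 hr; viability measured by fluorescence of cleaved CellTiter-Fluor substrate after 30 min.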
On the technique in general: In qHTS, concentration-response curves come from the screen itself.

A short description of assay [3]: qHTS assay to identify small molecule antagonists of the androgen receptor (AR) signaling pathway using the MDA cell line in the presence of 0.5 nM R1881 - cell viability counter screen (AID 1259242). Also: nearly all actives have a fitted effect of over 45% in size. In short, it runs like this: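 Fluorescence from CellTiter-Fluor, which reports protease activity of live cells, was read 30 min after reagent addition to MDA-kb2 cells that had been incubated 16 hr with compound and 0.5 nM R1881.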

Assay [4] addresses Androgen receptor (Homo sapiens) (UniProt P10275). Briefly: qHTS assay to identify small molecule antagonists of the androgen receptor (AR) signaling pathway using the MDA cell line in the presence of 0.5 nM R1881 (AID 1259243). Also: nearly all actives have a fitted effect of over 50% in size. Also: potency is read from the fitted curve at half-maximal effect. In short, it runs like this: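 Inhibition of R1881 (0.5 nM final) induced reporter signal was measured in human MDA-kb2 cells; note the MMTV promoter also responds to GR. Exposure lasted 16 hr at 37C.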

Assay [5] can be described thus: qHTS assay to identify small molecule HDAC inhibitors (AID 1259364). Also: nearly all actives have a fitted effect of over 45% in size. Also: potency is read from the fitted curve at half-maximal effect. In outline: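 Endogenous HDAC class I/II activity was measured in wild-type HCT-116 cells by HDAC-Glo luminescence after 2 h compound treatment.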
Assay [6] in a line: qHTS assay to identify small molecule HDAC inhibitors - cell viability counter screen (AID 1259365). Also: series mostly up to about 92 µM; nearly all actives have a fitted effect of over 50% in size. In short, it runs like this: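 After overnight seeding at 1,500 cells per well, wild-type HCT-116 cultures took up compounds in DMSO for 2hr at 37 C. Viable cell content came from luminescence with CellTiter-Glo.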
Assay [7] is described as follows: qHTS assay to identify small molecule agonists of the sonic hedgehog signaling (Shh) pathway - cell viability counter screen (AID 1259366). Also: nearly all actives have a fitted effect of over 50% in size. In outline: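 Same-well cytotoxicity read. Gli1-Luc reporter 3T3 cells; compounds 24hr, 37C/5% CO2; CellTiter-Fluor fluorescence.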
Assay [8] is described as follows: qHTS assay to identify small molecule antagonists of the sonic hedgehog signaling (Shh) pathway - cell viability counter screen (AID 1259367). Also: nearly all actives have a fitted effect of over 55% in size. In outline: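 Seed 3T3 Gli1-Luc cells at 2,000 per well; incubate 4 hr; add compound in DMSO, then conditioned medium; incubate at 37C with 5% CO2; add CellTiter-Fluor after 23 hr; read fluorescence 1 hr later.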
The target of assay [9] is Estrogen receptor (Homo sapiens) (UniProt P03372). Briefly: qHTS assay to identify small molecule antagonists of the estrogen receptor alpha (ER-alpha) signaling pathway using the BG1 cell line in the presence of 0.1 nM 17-beta-estradiol (AID 1259244). Also: nearly all actives have a fitted effect of over 50% in size. In short, it runs like this: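 Quantitative high-throughput screen in VM7Luc4E2 cells: compound plus 0.1 nM E2 (final), 22 h, 37C, 5% CO2; ONE-Glo added, 30 min room temperature, luminescence measured.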
Sequence of Estrogen receptor (Homo sapiens) (P03372 whole entry, looked up): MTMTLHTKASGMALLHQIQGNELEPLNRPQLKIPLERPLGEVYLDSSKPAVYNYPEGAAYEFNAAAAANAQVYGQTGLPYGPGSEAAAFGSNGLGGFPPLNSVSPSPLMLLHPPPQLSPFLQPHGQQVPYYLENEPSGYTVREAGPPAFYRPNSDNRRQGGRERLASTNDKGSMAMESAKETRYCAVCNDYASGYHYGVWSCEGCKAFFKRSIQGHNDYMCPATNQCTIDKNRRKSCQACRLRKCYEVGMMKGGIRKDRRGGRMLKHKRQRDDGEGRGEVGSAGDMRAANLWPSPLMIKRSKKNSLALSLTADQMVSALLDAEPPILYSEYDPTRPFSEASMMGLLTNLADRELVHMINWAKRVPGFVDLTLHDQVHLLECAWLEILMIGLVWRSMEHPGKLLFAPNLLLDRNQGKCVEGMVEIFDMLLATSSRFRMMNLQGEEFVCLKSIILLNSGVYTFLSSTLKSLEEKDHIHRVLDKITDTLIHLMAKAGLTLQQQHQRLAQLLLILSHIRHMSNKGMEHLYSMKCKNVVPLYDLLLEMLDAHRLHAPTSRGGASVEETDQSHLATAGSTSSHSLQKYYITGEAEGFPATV

Assay [10] in a line: qHTS assay to identify small molecule phospholipidosis (PLD) inducers (AID 1259344; active = well fitted curve in the direction sought with a large enough effect; an effect the other way counts as inactive or inconclusive). In short, it runs like this:
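Quantitative HTS in HepG2: compound plus LipidTOX Red dye for 24 h, paraformaldehyde fixation with Hoechst 33342, widefield high-content imaging; amiodarone as positive and DMSO as negative control.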

Values without a mark were called inactive. Inconclusive results are not listed. Calls of active or inactive are those of the source. Unless noted, calls follow the shape of the dose curve; as a rule, active = well fitted curve in the direction sought with a large enough effect in the repeat runs; inconclusive = weak or mixed curves; inactive = no such curve, though single readings can be large; an effect the other way counts as inactive or inconclusive.

Sequence of Androgen receptor (Homo sapiens) (P10275 whole entry, looked up): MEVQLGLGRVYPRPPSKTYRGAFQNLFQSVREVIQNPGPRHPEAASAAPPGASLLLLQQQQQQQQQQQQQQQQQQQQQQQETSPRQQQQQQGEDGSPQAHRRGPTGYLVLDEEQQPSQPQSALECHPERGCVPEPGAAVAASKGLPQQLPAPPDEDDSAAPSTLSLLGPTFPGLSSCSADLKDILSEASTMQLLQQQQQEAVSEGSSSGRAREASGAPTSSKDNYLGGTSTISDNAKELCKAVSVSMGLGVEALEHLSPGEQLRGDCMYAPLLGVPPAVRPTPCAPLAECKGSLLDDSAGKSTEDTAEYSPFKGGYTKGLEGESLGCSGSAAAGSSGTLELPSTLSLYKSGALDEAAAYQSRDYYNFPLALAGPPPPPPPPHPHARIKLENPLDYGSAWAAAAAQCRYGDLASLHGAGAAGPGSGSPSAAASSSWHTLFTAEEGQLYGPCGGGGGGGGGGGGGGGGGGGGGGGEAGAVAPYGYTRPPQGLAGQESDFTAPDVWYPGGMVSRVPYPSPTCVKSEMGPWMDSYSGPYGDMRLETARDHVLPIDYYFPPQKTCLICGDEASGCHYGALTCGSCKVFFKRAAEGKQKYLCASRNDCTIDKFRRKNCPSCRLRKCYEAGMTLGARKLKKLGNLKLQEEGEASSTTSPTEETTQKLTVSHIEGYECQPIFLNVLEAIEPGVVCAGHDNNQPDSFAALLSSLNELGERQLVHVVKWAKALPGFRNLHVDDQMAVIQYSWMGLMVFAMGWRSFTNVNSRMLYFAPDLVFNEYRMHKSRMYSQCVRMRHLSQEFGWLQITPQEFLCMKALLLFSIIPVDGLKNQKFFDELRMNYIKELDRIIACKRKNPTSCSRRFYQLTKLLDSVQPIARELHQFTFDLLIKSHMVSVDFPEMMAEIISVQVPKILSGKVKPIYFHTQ

Regarding `C=CCCCCCCCCCCCC`, the compound was called inactive in assay [1], in assay [3] and in assay [6]. Further, the Potency result in assay [2], in assay [4], in assay [5], in assay [7] and in assay [8] was “inactive” in each case.
With `COC(=O)[C@@H]1[C@H]2C[C@H]3c4[nH]c5ccccc5c4CCN3C[C@@H]2CC[C@@H]1O`, the outcome in [1], in assay [3], in assay [10] and in assay [6] was inactive. In addition, the Potency entry in assay [2], in assay [9], in assay [5] and in assay [7] was “inactive” throughout.
As for `O=C(O)c1cc(Br)c(O)c(Br)c1`, the compound was called inactive in [1], in [3] and in [6]. Further, the Potency entry in assay [2], in assay [4], in assay [5], in [7] and in [8] was “inactive” each time.
Consider `OCCN(CCO)c1cccc(Cl)c1`, for which the compound was called inactive in assay [1], in [3] and in [6]. Besides, the Potency result in [2], in assay [4], in [7] and in assay [8] was “inactive” in each case.
In the case of `C=C(C)C(=O)OCCN(CC)CC`, the compound was called inactive in assay [1], in assay [3] and in [6]. In addition, the Potency result in [2], in assay [4], in assay [5] and in assay [7] was “inactive” in each case.
For `O=C(O)Cc1cn(-c2ccccc2)nc1-c1ccc(Cl)cc1`, the outcome in [1], in assay [3], in assay [10] and in assay [6] was inactive. The Potency result in [2], in assay [9], in assay [5] and in assay [7] was “inactive” in each case.
`CN(C)C(=O)CNC(=O)Cc1ccccc1`: the compound was classed as inactive in assay [1], in assay [3], in assay [10] and in assay [6]. Besides, the Potency result in assay [2], in [9], in assay [5] and in assay [7] was “inactive” in each case.
In the case of `CC/C=C\CC1=C(C)CCC1=O`, the call in assay [1], in assay [3] and in [6] was inactive. In addition, the Potency result in [2], in assay [4] and in [7] was “inactive” each time.
On to `Nc1ncnc(Nc2ccccc2)n1`, for which the compound was called inactive in [1], in [3], in [10] and in [6]. The Potency entry in [2], in assay [9], in assay [7] and in assay [8] was “inactive” throughout. Moreover, in [5], the Potency was 10.6 µM (active).
With `BrCc1cccc(Oc2ccccc2)c1`, the compound was classed as inactive in assay [1], in assay [3] and in [6]. Moreover, the Potency result in [2], in assay [5], in [7] and in [8] was “inactive” in each case. Also, the Potency in assay [4] was 54.5 µM (active).
In the case of `CN(CCOc1ccc(NS(C)(=O)=O)cc1)CCc1ccc(NS(C)(=O)=O)cc1`, the compound was called inactive in [1], in assay [3], in [10] and in assay [6]. In addition, the Potency result in assay [2], in assay [9], in [5], in [7] and in [8] was “inactive” in each case.
As to `Cc1c(I)c(=O)n(-c2ccccc2)n1C`, the compound was called inactive in assay [1], in [3], in [10] and in assay [6]. In addition, the Potency result in [2], in assay [9], in assay [5], in assay [7] and in [8] was “inactive” each time.
As for `CCCCCCCCOS(=O)(=O)O`, the result in assay [1], in [3] and in assay [6] was inactive. Besides, the Potency entry in [2], in assay [9], in [5], in [7] and in [8] was “inactive” in each case.
For the compound `O=C(CS(=O)Cc1ccco1)NC/C=C\COc1cc(CN2CCCCC2)ccn1` (stereo not given), the outcome in [1], in assay [3], in assay [10] and in assay [6] was inactive. Besides, the Potency entry in assay [2], in assay [9], in assay [7] and in assay [8] was “inactive” in each case.
With `C=C(C)C(=O)OCc1ccccc1`, the result in assay [1], in assay [3] and in assay [6] was inactive. The Potency entry in assay [2], in [9], in assay [5] and in assay [7] was “inactive” in each case.
Take `CCCCC(CC)COCCO` (stereo not given): the compound was called inactive in [1], in [3] and in assay [6]. Besides, the Potency entry in assay [2], in assay [9], in [5], in assay [7] and in [8] was “inactive” throughout.
With `c1ccc2nccnc2c1`, the compound was called inactive in assay [1], in assay [3] and in assay [6]. The Potency result in assay [2], in assay [9], in [5], in assay [7] and in [8] was “inactive” in each case.
Consider `ClCCCl`, for which the result in assay [1], in assay [3] and in [6] was inactive. The Potency entry in assay [2], in assay [9], in [5], in [7] and in assay [8] was “inactive” in each case.
For the compound `O=S(=O)(O)c1ccc2cc(O)c(S(=O)(=O)O)cc2c1`, the outcome in [1], in [3] and in assay [6] was inactive. For the same compound, the Potency result in assay [2], in assay [9], in [5], in [7] and in [8] was “inactive” in each case.
